Results on six compounds are retold here after PubChem BioAssay (Tox21).

Experiment [1] can be described thus: qHTS assay to identify small molecule agonists of the hypoxia (HIF-1) signaling pathway - cell viability counter screen (AID 1224844; calls by dose curve; also: nearly all actives have a fitted effect of over 50% in size; also: potency is read from the fitted curve at half-maximal effect). In outline:
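HRE-bla ME-180 cells in medium with 0.5% dialyzed FBS were preincubated 5 hrs at 37C, exposed to compounds for 17 hrs, then viability was read as CellTiter-Glo luminescence after 30 min at room temperature, in the reporter wells.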
Background: Quantitative high-throughput screening tests each substance at several concentrations.

The nature of experiment [2]: qHTS assay to identify small molecule agonists of H2AX (AID 1224845; active = well fitted activation curve with a large enough effect in the signal ratio in the repeat runs, not every such curve was filed as active; the % refers to the signal ratio). Summed up:
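Wild-type CHO-K1 cells plated overnight, then exposed 3 hr at 37C to compounds at 15 concentrations (0.76% DMSO). Lysed, then HTRF anti-pH2AX(S139)-cryptate/anti-H2AX-d2 detection after 24 hr at room temperature; emissions 665 and 620 nm.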

Experiment [3] can be described thus: qHTS assay to identify small molecule agonists of the hypoxia (HIF-1) signaling pathway (AID 1224846; active = well fitted activation curve with a large enough effect in the signal ratio in the repeat runs, not every such curve was filed as active; the % refers to the signal ratio). In outline: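 HRE-bla ME-180 cells (beta-lactamase reporter under hypoxia response element) were plated at 2,000 cells/well in medium with 0.5% dialyzed FBS, rested 5 hrs, then given compounds in DMSO for 17 hrs at 37C, 5% CO2. Reporter induction was read with CCF4-AM FRET substrate.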

Experiment [4] can be described thus: qHTS assay to identify small molecule antagonists of the estrogen related receptor (ERR) signaling pathway from Tox21 library (AID 1224848). Also: nearly all actives have a fitted effect of over 50% in size. Summed up: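 Cells: ERR line, 2,000/well; 6 h preincubation 37 C/5% CO2. Cpd in DMSO via pin tool; 18 h, 37 C. ONE-Glo, 30 min RT, luminescence.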
The nature of experiment [5]: qHTS assay to identify small molecule agonists of the estrogen related receptor (ERR) signaling pathway from Tox21 library (AID 1224849; calls by dose curve; also: nearly all actives have a fitted effect of over 15% in size). As to conditions: ERR reporter cell line, ONE-Glo luciferase, 18 h; at 92.4 µM (top of the series). In outline: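 ERR reporter cell line (NTP) seeded, rested 6 h at 37 C/5% CO2, then pinned with Tox21 compounds in DMSO. After 18 h at 37 C, ONE-Glo luciferase luminescence was read following 30 min at room temperature.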

The nature of experiment [6]: qHTS RealTime-Glo MT Cell Viability Assay in HepG2 cells - 24 hour (AID 1224867). Also: nearly all actives have a fitted effect of over 50% in size. In outline:
(§1)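 Cells + NanoLuc/prosubstrate dispensed (600 cells/well) → 5 h at 37 C/5% CO2 → compounds in DMSO transferred → 40 h incubation at 37 C, luminescence read at 0, 8, 16, 24, 32, 40 h.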

A short description of experiment [7]: qHTS RealTime-Glo MT Cell Viability Assay in HEK293 cells - 32 hour (AID 1224868). Also: nearly all actives have a fitted effect of over 50% in size. Also: potency is read from the fitted curve at half-maximal effect. Summed up: (§2)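 Tox21 10K qHTS, HEK293, 600 cells/well, RealTime-Glo reagent co-dispensed with cells; 5 h preincubation, compound by pintool, 37 C, luminescence at 0–40 h.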
A short description of experiment [8]: qHTS RealTime-Glo MT Cell Viability Assay in HepG2 cells - 40 hour (AID 1224870). Also: nearly all actives have a fitted effect of over 50% in size. Also: potency is read from the fitted curve at half-maximal effect. In outline: (§3)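 HepG2 cells mixed with RealTime-Glo MT reagents (NanoLuc plus cell-permeant prosubstrate) were seeded at 600 cells/well, incubated 5 h at 37 C/5% CO2, then pinned with compounds in DMSO; nonlytic luminescence tracked viability during 40 h treatment.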
Experiment [9] is described as follows: A CellTox Green Cytotoxicity Assay to monitor cytotoxicity in HEK293 cells - 40 hour (AID 1224871). Also: nearly all actives have a fitted effect of over 45% in size. Summed up: (§4)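 HEK293 cells premixed with CellTox Green dye were seeded at 600 cells/well and left 5 h at 37 C/5% CO2 before pin transfer of 23 nL compound in DMSO. Fluorescence from dye bound to dead-cell DNA was read during 40 h treatment.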
The nature of experiment [10]: qHTS RealTime-Glo MT Cell Viability Assay in HEK293 cells - 16 hour (AID 1224872). Also: nearly all actives have a fitted effect of over 50% in size. Also: potency is read from the fitted curve at half-maximal effect. In outline:
as §2

A short description of experiment [11]: qHTS RealTime-Glo MT Cell Viability Assay in HepG2 cells - 8 hour (AID 1224873). Also: nearly all actives have a fitted effect of over 55% in size. In outline:
as §3

Experiment [12] can be described thus: qHTS RealTime-Glo MT Cell Viability Assay in HEK293 cells - 40 hour (AID 1224874). Also: nearly all actives have a fitted effect of over 50% in size. Also: potency is read from the fitted curve at half-maximal effect. The following applies: RealTime-Glo luminescence; max response: stronger effect = lower value. Summed up: (§5)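 HEK293 cells mixed with RealTime-Glo reagents (NanoLuc plus cell-permeant prosubstrate) at 600 cells/well, preincubated 5 h at 37 C/5% CO2, then given 23 nL compound in DMSO. Nonlytic luminescence from viable cells was read at 0, 8, 16, 24, 32 and 40 h.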

Experiment [13] in a line: A CellTox Green Cytotoxicity Assay to monitor cytotoxicity in HEK293 cells - 24 hour (AID 1224875). Also: nearly all actives have a fitted effect of over 45% in size. In outline: as §4
A short description of experiment [14]: A CellTox Green Cytotoxicity Assay to monitor cytotoxicity in HepG2 cells - 16 hour (AID 1224876). Also: nearly all actives have a fitted effect of over 45% in size. Summed up: (§6)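 HepG2 cells were seeded together with the CellTox Green dye at 600 cells/well, left 5 h at 37 C/5% CO2, then given compounds in DMSO. Fluorescence from dye bound to dead-cell DNA was read repeatedly over 40 h of treatment at 37 C.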
The nature of experiment [15]: qHTS RealTime-Glo MT Cell Viability Assay in HepG2 cells - 32 hour (AID 1224877). Also: nearly all actives have a fitted effect of over 55% in size. Also: potency is read from the fitted curve at half-maximal effect. In outline: as §1
Experiment [16] can be described thus: A CellTox Green Cytotoxicity Assay to monitor cytotoxicity in HepG2 cells - 24 hour (AID 1224878). Also: nearly all actives have a fitted effect of over 45% in size. In outline:
as §6

The nature of experiment [17]: A CellTox Green Cytotoxicity Assay to monitor cytotoxicity in HepG2 cells - 40 hour (AID 1224879). Also: nearly all actives have a fitted effect of over 40% in size. In outline:
as §6

The nature of experiment [18]: qHTS RealTime-Glo MT Cell Viability Assay in HEK293 cells - 0 hour (AID 1224880). In outline: as §5
The nature of experiment [19]: qHTS assay to identify small molecule agonists of H2AX - cell viability counter screen (AID 1224847; calls by dose curve; also: nearly all actives have a fitted effect of over 30% in size; also: potency is read from the fitted curve at half-maximal effect). Summed up: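 After overnight plating of 1000 CHO-K1 cells per well, a 15-concentration compound series was applied for 3 hr at 37C. Luminescence from CellTiter-Glo, read following 30 min at room temperature, reflected cell viability.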
Experiment [20] can be described thus: A CellTox Green Cytotoxicity Assay to monitor cytotoxicity in HEK293 cells - 0 hour (AID 1224869). Also: nearly all actives have a fitted effect of over 50% in size. In outline: as §4

Values joined by “and” are separate entries in the source; they are usually repeats but may differ in a detail not shown here. Equal values may be shown once. Records with an inconclusive call do not appear. Where a structure was tested more than once in an assay, its records may differ in their call. Active and inactive are the calls of the source. Unless noted, calls follow the shape of the dose curve; as a rule, active = well fitted curve in the direction sought with a large enough effect in the repeat runs; inconclusive = weak or mixed curves; inactive = no such curve, though single readings can be large; an effect the other way counts as inactive or inconclusive.
% is scaled to controls: 0 for no effect and ±100 for the full control effect.

Turning to `CCN(CC)C(=O)SCc1ccc(Cl)cc1`, the Potency result in [1], in [2], in [4], in experiment [6], in experiment [7] and in [8] was “inactive” throughout. The Potency entry in experiment [9], in experiment [10], in experiment [11], in [13], in experiment [14] and in [15] was “inactive” throughout. Moreover, the Potency result in [16], in [17] and in experiment [18] was “inactive” each time. For the same compound, the outcome in experiment [3] was inactive. Also, the activity change, positive = activation in experiment [5] is 4.95% (inactive) and 6.33% (inactive). Moreover, in experiment [12], the max response is -8.77% (inactive) and 0.16% (inactive).
On to `c1nc[nH]n1`, for which the Potency entry in experiment [1], in [2], in [19], in [4], in [6] and in experiment [7] was “inactive” in each case. The Potency result in experiment [9], in [10], in experiment [11], in experiment [14], in experiment [15] and in experiment [16] was “inactive” in each case. The Potency entry in experiment [17] and in experiment [18] was “inactive” throughout. Further, in experiment [3], the compound was called inactive. Further, in [5], the activity change, positive = activation was 1.27% (inactive) and 6.15% (inactive). The max response in [12] was -1.48% (inactive) and 17.9% (inactive).
With `Nc1ccc(-c2ccccc2)cc1`, the Potency in experiment [1] is 28.3 µM (active) and inactive; in experiment [7] it was 7.98 µM (active) and inactive; in experiment [10] it was 10 µM (active) and inactive; in experiment [12] it was 10 µM (active). The Potency result in experiment [2], in [19], in experiment [6], in experiment [20], in experiment [8] and in experiment [9] was “inactive” each time. Also, the Potency entry in [11], in experiment [13], in experiment [14], in experiment [15], in experiment [16] and in experiment [17] was “inactive” each time. In [18], the Potency result was “inactive”. Moreover, in [3], the outcome was inactive. Further, the max response in experiment [12] is -19.4% (inactive).
For `CNC(=O)Oc1cccc2c1OC(C)(C)O2`, the Potency entry in experiment [1], in experiment [2], in experiment [19], in [6], in experiment [7] and in experiment [8] was “inactive” each time. For the same compound, the Potency entry in [9], in experiment [10], in experiment [11], in [14], in [15] and in experiment [16] was “inactive” in each case. Further, the Potency entry in experiment [17] and in [18] was “inactive” each time. The call in experiment [3] was inactive. The max response in [12] was -0.755% (inactive) and 5.29% (inactive).
Turning to `O=P(Oc1ccccc1)(Oc1ccccc1)Oc1ccccc1`, the Potency entry in experiment [1], in [2], in [6], in experiment [7], in experiment [20] and in experiment [8] was “inactive” in each case. The Potency entry in experiment [9], in experiment [10], in experiment [11], in experiment [14], in experiment [15] and in [17] was “inactive” each time. Further, in experiment [18], the Potency result is “inactive”. For the same compound, the compound was classed as inactive in [3]. In addition, the Potency in [19] is 89.3 µM (active) and inactive. Moreover, in [5], the activity change, positive = activation is -19.4% (inactive) and -25.7% (inactive). The max response in [12] is -17.9% (inactive) and -13.8% (inactive).
For the compound `CCCCCc1cc(O)cc(O)c1`, the Potency entry in experiment [1], in [2], in experiment [20], in experiment [13], in experiment [14] and in experiment [18] was “inactive” each time. Also, the compound was called inactive in [3]. The Potency is 113 µM (active) in experiment [19]; 24.5 µM (active) in [7]; “inactive and 49 µM (active)” in experiment [8]; 24.5 µM (active) in experiment [10]; 24.5 µM (active) in [12]; “inactive and 49 µM (active)” in experiment [15].
